An excerpt weighted towards active compounds, which were near 2.9% of everything screened.
EPAC1 agonist: human EPAC1 agonism, validation; AID 1645883; O95398; Potency, µM, usual class: activators; 1% of 16,000 active; EPAC1 Rap1b BODIPY-GDP exchange, fluorescence; also: nearly all actives have a fitted effect of over 70% in size
Target sequence (O95398 whole entry, looked up): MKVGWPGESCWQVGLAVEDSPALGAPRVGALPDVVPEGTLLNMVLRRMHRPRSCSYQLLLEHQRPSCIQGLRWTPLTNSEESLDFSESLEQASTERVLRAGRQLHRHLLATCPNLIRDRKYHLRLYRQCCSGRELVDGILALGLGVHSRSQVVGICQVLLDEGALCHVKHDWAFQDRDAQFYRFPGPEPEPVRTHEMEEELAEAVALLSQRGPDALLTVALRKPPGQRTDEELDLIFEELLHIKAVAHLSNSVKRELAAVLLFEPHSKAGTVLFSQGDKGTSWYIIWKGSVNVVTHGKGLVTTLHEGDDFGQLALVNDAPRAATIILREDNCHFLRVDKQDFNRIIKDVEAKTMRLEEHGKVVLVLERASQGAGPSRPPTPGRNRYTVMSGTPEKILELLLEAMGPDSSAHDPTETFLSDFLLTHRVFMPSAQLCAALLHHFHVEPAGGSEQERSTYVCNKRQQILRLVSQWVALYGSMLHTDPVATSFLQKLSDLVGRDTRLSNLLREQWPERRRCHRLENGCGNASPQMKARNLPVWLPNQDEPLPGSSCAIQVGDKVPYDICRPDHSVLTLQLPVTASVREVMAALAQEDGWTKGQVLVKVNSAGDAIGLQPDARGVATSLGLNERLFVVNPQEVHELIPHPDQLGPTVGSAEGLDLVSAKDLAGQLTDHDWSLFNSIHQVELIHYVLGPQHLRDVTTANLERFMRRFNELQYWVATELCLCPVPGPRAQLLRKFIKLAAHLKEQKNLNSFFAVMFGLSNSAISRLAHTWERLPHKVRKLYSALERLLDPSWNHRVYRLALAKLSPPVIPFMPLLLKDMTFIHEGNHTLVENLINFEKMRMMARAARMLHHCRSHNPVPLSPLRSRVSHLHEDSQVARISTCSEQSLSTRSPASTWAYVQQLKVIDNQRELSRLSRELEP
EPAC2 ant val: human EPAC2 antagonism, validation; 1.7% of 16,000 active; EPAC2 Rap1B BODIPY-GDP exchange, fluorescence; Potency, µM (highest dose often 112 µM), hits mostly inhibitors; Q8WZA2; also: nearly all actives have a fitted effect of over 40% in size
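Normalized against a 6.5 mM cAMP agonist control, compounds were tested on 100 nM EPAC2 exchanging Rap1B-bound BODIPY-GDP (250 nM) for 50 uM GDP. Fluorescence drop (ex 480, em 540 nm) was tracked at room temperature over 30 min at 5-min intervals.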
Numbers stand for hits; i = inactive; ? = inconclusive; ! = repeats disagree. Calls follow the shape of the dose curve; as a rule, active = well fitted curve in the direction sought with a large enough effect; inconclusive = small, poorly fitted or top-dose-only effect, or another doubt; inactive = no such curve, though single readings can be large; an effect the other way counts as inactive or inconclusive.

SMILES | EPAC1 agonist | EPAC2 ant val
C[C@@H]1[C@H]2Cc3ccc(O)cc3[C@]1(C)CCN2C | i | i
CO[C@H]1[C@@H](O)C[C@H](O[C@H]2[C@@H](O)C[C@H](O[C@H]3[C@@H](O)C[C@H](O[C@H]4CC[C@@]5(C)[C@H](CC[C@@H]6[C@@H]5C[C@@H](O)[C@]5(C)[C@@H](C7=CC(=O)OC7)CC[C@]65O)C4)O[C@@H]3C)O[C@@H]2C)O[C@@H]1C | i | i
[2H]C([2H])([2H])[C@H](N)Cc1ccccc1 | ? | i
CC(=O)Oc1c2c(c(CC=C(C)C)c3c1C(=O)C1=CC4CC5C(C)(C)OC(C/C=C(\C)C(=O)O)(C4=O)[C@]15O3)OC(C)(CCC=C(C)C)C=C2 (stereo partly drawn) | i | 70.8µM
CN1[C@H]2CC[C@@H]1[C@@H](C(=O)O)[C@@H](OC(=O)c1ccccc1)C2 | i | ?
O=c1oc2ccccc2c(O)c1C(CC(O)c1ccc(-c2ccc(Br)cc2)cc1)c1ccccc1 (stereo not drawn) | i | 79.4µM
CCCCc1ccc(C(=O)O)nc1 | i | i
CCCCC/C=C\C/C=C\C/C=C\C/C=C\CCCC(=O)Nc1ccc(O)cc1 | i | 31.6µM
C[C@@H](Cc1ccccc1)N(C)C | i | i
O=C(Nc1ccccc1-c1ccc(Cl)cc1)c1cccnc1Cl | i | 8.91µM
COC(=O)/C(C)=C\CC12OC(C)(C)C3CC(C=C4C(=O)c5c(OC)c6c(c(CC=C(C)C)c5OC431)OC(C)(CCC=C(C)C)C=C6)C2=O (stereo not drawn) | i | i
Clc1ccc(CSC(Cn2ccnc2)c2ccc(Cl)cc2Cl)cc1 (stereo not drawn) | 50.1µM! | 44.7µM!
O=C1c2ccccc2C(=O)C1C(=O)C(c1ccccc1)c1ccccc1 | i | 79.4µM
COP(=S)(OC)Oc1ccc(SC)c(C)c1 | i | ?
CC(=O)O[C@H]1C[C@H](O[C@H]2[C@@H](O)C[C@H](O[C@H]3[C@@H](O)C[C@H](OC4CC[C@@]5(C)[C@H](CC[C@@H]6[C@@H]5CC[C@]5(C)[C@@H](C7=CC(=O)OC7)CC[C@]65O)C4)O[C@@H]3C)O[C@@H]2C)O[C@H](C)[C@H]1O[C@@H]1O[C@H](CO)[C@@H](O)[C@H](O)[C@H]1O (stereo partly drawn) | i | i
CCN(CC)CCO[C@H]1CC[C@@]2(C)C(=CC[C@@H]3[C@@H]2CC[C@]2(C)C(=O)CC[C@@H]32)C1 | i | i
CCC(=O)C(CC(C)N(C)C)(c1ccccc1)c1ccccc1 (stereo not drawn) | ? | i
O=c1c2ccccc2[se]n1-c1ccccc1 | i | 39.8µM!
Cc1ccccc1-n1c(C)nc2ccccc2c1=O | i | i
CCCCCCCCc1ccc(O)cc1 | i | 35.5µM
CCOC(=O)[C@]12Cc3cc4c(cc3[C@H]1N(Cc1ccccc1)C(=O)c1ccccc12)OCO4 | i | ?
CCCCC/C=C\C/C=C\C/C=C\C/C=C\CCCC(=O)NCC(=O)O | i | i
C[C@]12CC[C@H](O)C[C@H]1CC[C@@H]1[C@@H]2CC[C@]2(C)[C@@H](c3ccc(=O)oc3)C[C@H]3O[C@]132 | i | i
CCOP(=O)(NC(C)C)Oc1ccc(SC)c(C)c1 (stereo not drawn) | i | 50.1µM
CCc1cc(OC)c(C[C@@H](C)N)cc1OC | i | i
CCCCCc1cc(O)c2c(c1)OC(C)(C)[C@@H]1CCC(C)=C[C@@H]21 | i | ?
C[C@]12CC[C@@H](O)C[C@H]1CC[C@@H]1[C@H]2CC[C@]2(C)C(=O)CC[C@@H]12 | i | i
CC[C@H]1C[C@@H]2C[C@H]3c4[nH]c5ccc(OC)cc5c4CCN(C2)[C@@H]13 | i | i
COc1cc(C[C@@H](C)N)c(OC)cc1Br | i | i
CCOC(=O)[C@]12Cc3cc(N(C)C)ccc3[C@H]1N(Cc1ccccc1)C(=O)c1ccccc12 | i | 79.4µM

From PubChem BioAssay
